Measured values from PubChem BioAssay (NCI).
Values joined by “and” are separate entries in the source; they are usually repeats but may differ in a detail not shown here. Equal entries are not always repeated. This is part of a sample that, as a whole, favours compounds with a hit. Of some 79,000 tested, about 15% had one in any assay. Where a structure was tested more than once in an assay, its records may differ in their call. Active and inactive are the calls of the source. No stated cut-off is given here; in the data, active means growth inhibition above about 70%; inactive means the rest.

Tests used:
[1] = NCI Yeast Anticancer Drug Screen. Data for the rad50 strain (AID 155);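 further: 0% = growth of vehicle-only cultures of the same strain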; details: S. cerevisiae rad50 strain growth inhibition, stronger effect = higher value
Method in brief: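 Readout: growth inhibition relative to vehicle-treated cultures. Compound exposure was carried out in a genetically defined yeast strain deficient in DNA damage repair.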

[2] = NCI Yeast Anticancer Drug Screen. Data for the mec2-1 strain (AID 157); details: S. cerevisiae mec2-1 strain, stronger effect = higher value
Method in brief: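 mec2-1 yeast strain, carrying an alteration in DNA damage repair or cell cycle control, was exposed to compounds; growth inhibition was measured relative to vehicle-treated controls.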

[3] = NCI Yeast Anticancer Drug Screen. Data for the sgs1 mgt1 strain (AID 161);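 further: 0% = growth of cultures given vehicle only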; details: S. cerevisiae sgs1 mgt1 strain, stronger effect = higher value
Method in brief: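 Yeast cells carrying a defined DNA-repair defect were exposed to test compounds. Growth inhibition was measured relative to vehicle-treated controls.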

[4] = NCI Yeast Anticancer Drug Screen. Data for the cln2 rad14 strain (AID 165);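 further: 0% = growth equal to vehicle treated cultures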; details: S. cerevisiae cln2 rad14 strain, stronger effect = higher value
Method in brief: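 Yeast carrying cln2 and rad14 alterations (cell cycle control and DNA damage repair) were exposed to compounds. Growth inhibition was measured against vehicle-treated controls.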

[5] = NCI Yeast Anticancer Drug Screen. Data for the bub3 strain (AID 167); details: S. cerevisiae bub3 mutant strain, stronger effect = higher value
Method in brief: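 Readout: yeast growth inhibition, expressed relative to vehicle-only wells. The test organism is a mutant strain from a panel with lesions in DNA repair or checkpoint genes.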

[6] = NCI Yeast Anticancer Drug Screen. Data for the mlh1 rad18 strain (AID 175); details: S. cerevisiae mlh1 rad18 strain growth inhibition, stronger effect = higher value
Method in brief: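 Growth inhibition of the yeast strain was measured after compound exposure and expressed relative to vehicle-treated controls. The strain carries defined defects in DNA damage repair.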

[7] = at 5.0 µM (retest, dose inferred, filed as 0.5)
[8] = at 50.0 µM (retest, dose inferred, filed as 5.0)

SMILES | growth inhibition [1, 7] | growth inhibition [1, 8] | growth inhibition ([1]; at 50.0 µM) | growth inhibition [2, 7] | growth inhibition [2, 8] | growth inhibition ([2]; at 50.0 µM) | growth inhibition [3, 7] | growth inhibition [3, 8] | growth inhibition ([3]; at 50.0 µM) | growth inhibition [4, 7] | growth inhibition [4, 8] | growth inhibition ([4]; at 50.0 µM) | growth inhibition [5, 7] | growth inhibition [5, 8] | growth inhibition ([5]; at 50.0 µM) | growth inhibition [6, 7] | growth inhibition [6, 8] | growth inhibition ([6]; at 50.0 µM)
OC(c1ccccc1)(c1ccccc1)c1ccccc1 (tested in a mixture with another compound) | -5% (inactive) | 94% (active) | 10.7% (inactive) and 96.7% (active) | -7% (inactive) | 91% (active) | 2.55% (inactive) and 96.5% (active) | -3% (inactive) | 90% (active) | -1.85% (inactive) and 92.7% (active) | -12% (inactive) | 94% (active) | -4.75% (inactive) and 95.2% (active) | -7% (inactive) | 96% (active) | 1.15% (inactive) and 95.4% (active) | -6% (inactive) | 93% (active) | 9.15% (inactive) and 94% (active)
CC(C)(C)c1ccc(-c2c3ccccc3cc3ccccc23)cc1 | -1% (inactive) | -1% (inactive) | -2.45% (inactive) | -1% (inactive) | -1% (inactive) | -4.85% (inactive) | -5% (inactive) | -2% (inactive) | 7.55% (inactive) | 2% (inactive) | -1% (inactive) | 30.1% (inactive) | 1% (inactive) | 16% (inactive) | 0.8% (inactive) | -1% (inactive) | 2% (inactive) | -2.2% (inactive)
COc1cccc(NC(=S)N2CCCCC2)c1 | -158% (inactive) | -160% (inactive) | 38.4% (inactive) | -51% (inactive) | -58% (inactive) | -0.45% (inactive) | -69% (inactive) | -61% (inactive) | -8.25% (inactive) | -69% (inactive) | -102% (inactive) | -82.4% (inactive) | -60% (inactive) | -58% (inactive) | 14.7% (inactive) | -132% (inactive) | -151% (inactive) | 20.9% (inactive)
Nc1nc(Cl)cc(NCCCCCCCCCCNc2cc(Cl)nc(N)n2)n1 | -4% (inactive) | 96% (active) | 28.9% (inactive) | 3% (inactive) | 100% (active) | 19.1% (inactive) | -1% (inactive) | 100% (active) | 0.05% (inactive) | 10% (inactive) | 99% (active) | 52.1% (inactive) | -7% (inactive) | 99% (active) | 18.8% (inactive) | 14% (inactive) | 99% (active) | 33% (inactive)
CC(=O)c1ccc(N)cc1 | 35% (inactive) | 73% (active) | 7.3% (inactive) | 50% (inactive) | 100% (active) | 15.3% (inactive) | 7% (inactive) | 52% (inactive) | 26.8% (inactive) | 12% (inactive) | 39% (inactive) | -1.3% (inactive) | 30% (inactive) | 99% (active) | -2.8% (inactive) | 62% (inactive) | 96% (active) | 20.1% (inactive)
Cc1cccc(Cc2ccccc2Cl)c1O | 0% (inactive) | 93% (active) | 83.2% (active) | -1% (inactive) | 93% (active) | 38% (inactive) | 1% (inactive) | 80% (active) | 89.2% (active) | -7% (inactive) | 84% (active) | 98.6% (active) | -1% (inactive) | 82% (active) | 89.8% (active) | -2% (inactive) | 81% (active) | 46.2% (inactive)
CCCCCCCCCCCCOC(=O)C(C)OC(C)=O (stereo unspecified) | 1% (inactive) and 2% (inactive) | 99% (active) and 97% (active) | 98.8% (active) and 98.9% (active) | -1% (inactive) and 1% (inactive) | 99% (active) and 98% (active) | 98.5% (active) and 98.8% (active) | 2% (inactive) and 5% (inactive) | 99% (active) | 99.2% (active) and 7.6% (inactive) | -1% (inactive) and 5% (inactive) | 97% (active) and 92% (active) | 98.8% (active) and 96.5% (active) | 1% (inactive) | 99% (active) and 96% (active) | 98% (active) and 99.1% (active) | -10% (inactive) and 2% (inactive) | 99% (active) | 98.7% (active) and 99% (active)
